Among the data in PubChem BioAssay (NCATS) are outcome values, retold here.

Results filed as inconclusive are left out. The source made the active and inactive calls. Calls follow the shape of the dose curve; as a rule, active = well fitted inhibition curve with a large enough effect; inconclusive = small, poorly fitted or top-dose-only effect; inactive = flat fitted curve, though single readings scatter.

The experiment can be described thus: High Content Imaging Cell-Based qHTS for Inhibitors of the mTORC1 Signaling Pathway in MEF (Tsc2-/-, p53-/-) Cells (AID 2666).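 Also: percent of cells scored positive for phospho-rpS6 Ser235/236 immunostaining by imaging.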 The settings on record: at 38.3 µM (top of the series). An excerpt:
NIH Molecular Libraries Probe Production Centers Network [MLPCN]
NIH Chemical Genomics Center [NCGC]
Assay Submitter (PI): Blenis, John; Hoffman, Greg; Harvard University
NCGC Assay Overview: Thee mammalian target of rapamycin (mTOR) is an intracellular serine/threonine kinase Aberrant regulation of mTOR signaling plays a causative role in a number of human diseases, including cancer, benign tumors such as lymphangioleiomyomatosis (LAM) and Tuberous Sclerosis Complex (TSC), and metabolic diseases such as diabetes and obesity. This project aims to identify inhibitors of ribosomal protein S6 (rpS6) phosphorylation. The phosphorylation of rpS6 is a key event downstream of mTOR activation. The assay uses a phospho-specific antibody of phospho-rpS6 to detect inhibitors of mTOR activation. Mutations in the Tsc1 and Tsc2 genes are the underlying genetic lesions responsible for TSC, causing constitutive activation of the mTORC1 pathway and leading to profound effects on cell metabolism. Aberrant metabolism in cancer has recently received significant attention as a target to develop therapeutic agents in the treatment of cancer1. As Tsc2-/- cells have lost the ability to respond to energy and growth factor deprivation, these cells are unable to properly down regulate cellular biosynthetic processes in response to metabolic stress, and are thus extremely sensitive to glucose deprivation-induced death.2 A central goal of this project is to explore the unique cell survival and metabolic properties of cells with Tsc1 or Tsc2 by screening for compounds that selectively target the Tsc2-/- MEFs by screening both Tsc2-/- and WT MEF cell lines. We hope to better understand these aspects of TSC physiology in order to exploit them for therapeutic benefit.
NCGC IN Cell Assay Protocol:
For quantitative high throughput analysis of mTORC1 signaling, we developed a cell-based assay for immuno-fluorescence based detection of rpS6 phosphorylation on the Acumen Explorer that will be used a platform for the primary small molecule screen. Mouse embryonic fibroblasts (MEFs) are cultured in 1536-well plates using DMEM + 10% FBS. Twenty-four hrs after plating, test compounds (solubilized in DMSO) are delivered and incubated with the cells for 24 hrs at 37 degree Celsius. Following the incubation, media with compound is aspirated and the cells are fixed in 4% paraformaldehyde (PFA) containing PBS + 0.2% TX-100. Next, PFA is aspirated, cells are washed two times with PBS plus 0.2% TX-100 and the cells are blocked for 1 hr at room temperature (blocking buffer: LiCOR Blocking Buffer plus 0.2% TX-100). This is followed by aspiration and staining with Alexa-488 conjugated-phospho-rpS6 Ser235/236 antibody for 2 hours at room temperature (Cell Signaling Technology # 4803, 1:50 dilution in blocking buffer). Cells are washed two times with PBS plus 0.2% TX-100, and stained with 10 uM propidium iodide (PI) for 20-25 minutes for cell number measurement (1:500 dilution of Hoescht staining is also added for IN Cell imaging). Active wells which are selected (based on Acumen results) are imaged on the IN Cell 1000 (GE Healthcare) using the D360/40X and HQ480/40X excitation filters for the Hoechst and Alexa-488 cytoplasmic stains, respectively. The fluorescence emission filters used were HQ460/40M and HQ535/50M for the Hoechst and Alexa-488 cytoplasmic stains, respectively. The normalized phospho-S6 staining is calculated as the ratio of […] for the single concentration rapamycin control ([…] nM) and DMSO columns. […] Inhibition of the pathway is defined based on the normalized phospho-S6 intensity in rapamycin treated cells. Each treatment is reported as the % positive cells in the well, where thresholds are defined by selecting wells with the highest and lowest signal and differentiating between the % non-active and % active populations. […]
(In general: In qHTS, concentration-response curves come from the screen itself.)
In the case of `O=C(O)c1cc2cc(Cc3cccnc3)ccc2o1`, the compound was classed as inactive.
With `CC1(C)CCC(NC(=O)[C@@H](N)CCC(=O)O)CC1` the entry was “inactive”.
With `COc1cc2c(cc1O)CC[C@@H]1[C@@H]2CC[C@]2(C)[C@@H](O)CC[C@@H]12` the entry was “inactive”; with `Nc1cc(Cl)c(NC2=NCCN2)c(Cl)c1`, “inactive”; with `CC(CCc1ccccc1)NCC(O)c1ccc(O)c(C(N)=O)c1` (configuration not stated), “inactive”.
To `CCC(NC(C)C)C(O)c1ccc(O)c(O)c1` (configuration not stated) belongs “inactive”; to `CC(=O)O[C@H]1C[C@@H]2CC[C@@H]3[C@H](CC[C@@]4(C)[C@H]3C[C@H]([N+]3(C)CCCCC3)[C@@H]4OC(C)=O)[C@@]2(C)C[C@@H]1[N+]1(C)CCCCC1`, “inactive”; to `COC(=O)[C@H]1[C@H]2C[C@H]3c4[nH]c5ccccc5c4CCN3C[C@H]2CC[C@@H]1O`, “inactive”.
As for `C[C@@H]1C(=O)NC2=Nc3cccc(Cl)c3CN21`, the call was inactive.
With `CN1C2CCC1CC(OC(=O)c1c[nH]c3ccccc13)C2` (configuration not stated) the entry was “inactive”.
With `CCCn1c(=O)[nH]c(=O)c2[nH]cnc21` the entry was “inactive”.
With `CC(C)C[C@H]1C(=O)N2CCC[C@H]2[C@]2(O)O[C@](NC(=O)[C@@H]3C=C4c5cccc6[nH]c(Br)c(c56)C[C@H]4N(C)C3)(C(C)C)C(=O)N12` the entry was “inactive”; with `CNCCC(Oc1ccccc1C)c1ccccc1` (configuration not stated), “inactive”; with `C[N+]1(CCCCC[N+]2(C)CCCC2)CCCC1`, “inactive”.
Consider `C[C@]12CC[C@@H]3c4ccc(O)cc4CC[C@H]3[C@@H]1CC[C@@H]2O`, for which the result was inactive.
To `O=C1CCC(c2ccc(-n3ccnc3)cc2)=NN1` belongs “inactive”; to `CCCC1O[C@@H]2C[C@H]3[C@@H]4CCC5=CC(=O)C=C[C@]5(C)[C@H]4[C@@H](O)C[C@]3(C)[C@]2(C(=O)CO)O1` (some centres not stated), “inactive”; to `COc1cc(NS(C)(=O)=O)ccc1Nc1c2ccccc2nc2ccccc12`, “inactive”.
To `N[C@@H](Cc1cnc[nH]1)C(=O)O` belongs “inactive”; to `CC(C)COC(=O)OCN1C(=O)CN(CCN2CC(=O)N(COC(=O)OCC(C)C)C(=O)C2)CC1=O`, “inactive”.
With `N[C@H](CO)C(=O)O` the entry was “inactive”.
Take `CC[C@H](C)C(=O)O[C@H]1CCC=C2C=C[C@H](C)[C@H](CC[C@@H]3C[C@@H](O)CC(=O)O3)[C@H]21`: the call was inactive.
